Source: the supplement of paper PMC9694430

Assays:
Test in all cases: thermal shift delta Tm vs DMSO control; higher = stronger stabilization (binding)
Settings in all cases: 12.5 µM; protein concentration 2 µM
LOC_OS01G01410-cb001 = system: LOC_OS01G01410-cb001
How it was run: (§1)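 Heating from 25°C to 95°C at 0.05°C/s, fluorescence was recorded for 19.5 μl wells of 2 μM E. coli-expressed, purified rice kinase domain in 100 mM potassium phosphate pH 7.5, 150 mM NaCl, 10% glycerol and 5 × SYPRO Orange with compound in DMSO. Boltzmann fits gave melting temperatures for this differential scanning fluorimetry assay. The shift reported is the mean of three replicates against the DMSO-only protein.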

LOC_OS01G02750-cb003 = system: LOC_OS01G02750-cb003
How it was run: as §1

LOC_OS01G10900-cb004 = system: LOC_OS01G10900-cb004
How it was run: as §1

LOC_OS01G13800-cb001 = system: LOC_OS01G13800-cb001
How it was run: as §1

LOC_OS01G14860-cb001 = system: LOC_OS01G14860-cb001
How it was run: as §1

LOC_OS01G21960-cb002 = system: LOC_OS01G21960-cb002
How it was run: as §1

LOC_OS01G39600-cb002 = system: LOC_OS01G39600-cb002
How it was run: as §1

LOC_OS01G48390-cb002 = system: LOC_OS01G48390-cb002
How it was run: as §1

LOC_OS01G51400-cb002 = system: LOC_OS01G51400-cb002
How it was run: as §1

LOC_OS01G52050-cb004 = system: T1, LOC_OS01G52050-cb004
T1 sequence (whole entry): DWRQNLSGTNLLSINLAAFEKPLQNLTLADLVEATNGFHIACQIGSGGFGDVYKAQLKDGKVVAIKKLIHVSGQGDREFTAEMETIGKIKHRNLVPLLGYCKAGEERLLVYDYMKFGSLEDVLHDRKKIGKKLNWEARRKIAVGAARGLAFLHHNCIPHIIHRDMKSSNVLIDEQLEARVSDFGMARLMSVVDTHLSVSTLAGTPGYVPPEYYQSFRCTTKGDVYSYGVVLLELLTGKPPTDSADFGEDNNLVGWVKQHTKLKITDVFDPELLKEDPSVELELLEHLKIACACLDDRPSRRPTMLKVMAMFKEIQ
How it was run: as §1
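Further: purified Escherichia coli-expressed rice kinase domain construct.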

SMILES | thermal shift delta Tm (LOC_OS01G01410-cb001) [°C] | thermal shift delta Tm (LOC_OS01G02750-cb003) [°C] | thermal shift delta Tm (LOC_OS01G10900-cb004) [°C] | thermal shift delta Tm (LOC_OS01G13800-cb001) [°C] | thermal shift delta Tm (LOC_OS01G14860-cb001) [°C] | thermal shift delta Tm (LOC_OS01G21960-cb002) [°C] | thermal shift delta Tm (LOC_OS01G39600-cb002) [°C] | thermal shift delta Tm (LOC_OS01G48390-cb002) [°C] | thermal shift delta Tm (LOC_OS01G51400-cb002) [°C] | thermal shift delta Tm (LOC_OS01G52050-cb004) [°C]
CN1CCN(Cc2ccc(NC(=O)Nc3ccc(Oc4ccnc(N)n4)cc3)cc2C(F)(F)F)CC1 | 0.75 | 4.82 | 0.41 | 0.15 | 7.67 | 0.98 | 0.62 | 1.03 | 0.2 | 1.93
COc1cc2ncnc(Oc3ccc(CC(=O)Nc4cnn(C(C)C)c4)cc3)c2cc1OC | 0.27 | 0 | 0.09 | -0.43 | 0.03 | 0.08 | -1.25 | 0.97 | 0.22 | -0.1
CC(C)Nc1cc(-c2c[nH]c(C(=O)N[C@H](CO)c3cccc(Cl)c3)c2)c(Cl)cn1 | 6.3 | 1.26 | 0.37 | 0.75 | 5.82 | 1.37 | 1.63 | 1.24 | 0.12 | 2.18
CCOc1cc(C(=O)N2CCC(N3CCN(C)CC3)CC2)ccc1Nc1ncc2c(n1)N(C1CCCC1)c1ccccc1C(=O)N2C | 0.26 | 0.37 | 0.01 | -0.42 | 0 | 0.3 | -0.95 | 0 | -0.1 | -0.46
CCCCNc1ncc(C(=O)NCc2ccc(-n3ccnc3)cc2)c(NC2CCC(O)CC2)n1 (stereo not given) | 3.78 | 2.44 | 0.58 | -0.06 | 4.73 | 1.72 | 2.74 | 2.96 | 0.43 | 7.56
Cn1c(=O)c(F)c(Nc2ccc(I)cc2F)c2c(=O)n(C[C@@H](O)CO)cnc21 | 0.56 | -0.22 | 0.49 | 0.43 | 0.33 | 0.97 | 0.25 | 0.55 | 0.57 | 0.27
COc1cc2ncnc(Nc3ccc(F)c(Cl)c3)c2cc1OCCCN1CCOCC1 [Gefitinib (ZD1839)] | 1.27 | 0.13 | 3.7 | 0.4 | 0.18 | -0.07 | 1.46 | 2.87 | 0.02 | 0.77
CC[C@@H](N)CNc1ccnc(-c2cc(-c3cnn(C)c3)ccc2O)n1 | 0.15 | 2.58 | 0.85 | -0.28 | 2.58 | 2.15 | -0.05 | 1.98 | 0.28 | 1.98
NC(=O)c1cnc(N[C@@H]2CCCC[C@@H]2N)nc1Nc1cccc(-n2nccn2)c1 | 0.52 | 0.79 | -0.04 | -0.14 | 3.33 | 1.47 | 0.85 | 0.37 | 1.02 | 5.03
